For 18 compounds, growth inhibition, inhibition and outcome results are on record in PubChem BioAssay.

A number with no mark means an inactive call. For part of these data: Measured potencies and affinities stand elsewhere. Activity calls are given as the source filed them. Unless noted, how the calls were made is not given here.

The nature of assay [1]: antimalarial activity against Dd2 strain (AID 2302;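 active means growth inhibition above 50% at the single 2 µM test dose, taken to imply half-maximal potency below 2 µM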;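 further: 0% = DMSO untreated growth and 100% = chloroquine plus artemisinin killed control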). Conditions: P. falciparum Dd2 in RBCs, LDH growth readout, 72 h; at 2 µM; stronger effect = higher value.
A short description of assay [2]: human hepatoma cell viability loss – ATP luminescence, cytotoxicity control for P. falciparum antimalarial project, primary screen (AID 2303;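 active means inhibition above 50%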;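 further: 0% = DMSO wells and 100% = digitonin-killed cells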). The note with it: HepG2 viability, 24-48 h, at 10 µM, stronger effect = higher value.
Assay [3] addresses L-lactate dehydrogenase (Plasmodium falciparum (isolate CDC / Honduras)) (UniProt Q27743). Nature of the assay: PfLDH activity inhibition – cell lysate, 3D7 strain, counter-screen for P. falciparum growth inhibition project (AID 2304).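 Further: 0% = vehicle and 100% = reference inhibitor.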 Conditions: P. falciparum 3D7 crude extract, LDH APAD/NBT absorbance; at 2 µM; stronger effect = higher value. (In general: The purpose of a counterscreen is to sort out artefacts and off-target activity.)

Assay [4] in a line: inhibition of 3D7 malaria parasite growth – strain 3D7 (AID 2306).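 Further: 0% = DMSO wells and 100% = chloroquine plus artemisinin control wells.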 The note with it: P. falciparum 3D7 erythrocytic growth, LDH absorbance, 72 h; at 2 µM; stronger effect = higher value.
Assay [5] concerns the target Calcium-dependent protein kinase 1 (Plasmodium falciparum (isolate 3D7)) (UniProt P62344). Put plainly: PfCDPK1 kinase inhibitors, biochemical, TCAMS library (AID 1159585; cut-off not given, nearly all actives have IC50 up to about 0.98 µM;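 further: inhibitors leave more ATP so luminescence rises with inhibition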). Conditions: recombinant PfCDPK1, Kinase-Glo ATP depletion luminescence.
For assay [6], the target named is Plasmodium falciparum protein kinase 6 (PK6, PF3D7_1337100) (UniProt Q8IDW1). Nature of the assay: PfPK6 kinase inhibitors, biochemical, TCAMS library (AID 1159586). Conditions: recombinant PfPK6, Kinase-Glo ATP depletion luminescence. A general note: In Kinase-Glo more light means more ATP remaining.
Sequence of Plasmodium falciparum protein kinase 6 (PK6, PF3D7_1337100) (Q8IDW1 1-305): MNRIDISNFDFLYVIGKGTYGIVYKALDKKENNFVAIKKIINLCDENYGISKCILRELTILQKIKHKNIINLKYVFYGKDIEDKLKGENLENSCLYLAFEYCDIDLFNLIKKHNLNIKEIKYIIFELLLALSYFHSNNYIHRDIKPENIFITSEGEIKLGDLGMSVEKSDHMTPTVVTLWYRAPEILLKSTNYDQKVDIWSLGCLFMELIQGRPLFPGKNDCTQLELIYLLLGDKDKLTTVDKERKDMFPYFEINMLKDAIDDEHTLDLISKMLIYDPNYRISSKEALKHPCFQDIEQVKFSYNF
The target of assay [7] is Protein kinase 7 (PK7), Plasmodium falciparum 3D7 (PF3D7_0213400) (UniProt Q7YTF7). Nature of the assay: inhibition of Plasmodium PK7 catalytic activity – biochemical, TCAMS antimalarial set, Kinase-Glo luminescence (AID 1159587). Conditions: recombinant PfPK7, Kinase-Glo ATP depletion luminescence.
Sequence of Protein kinase 7 (PK7), Plasmodium falciparum 3D7 (PF3D7_0213400) (Q7YTF7 1-343): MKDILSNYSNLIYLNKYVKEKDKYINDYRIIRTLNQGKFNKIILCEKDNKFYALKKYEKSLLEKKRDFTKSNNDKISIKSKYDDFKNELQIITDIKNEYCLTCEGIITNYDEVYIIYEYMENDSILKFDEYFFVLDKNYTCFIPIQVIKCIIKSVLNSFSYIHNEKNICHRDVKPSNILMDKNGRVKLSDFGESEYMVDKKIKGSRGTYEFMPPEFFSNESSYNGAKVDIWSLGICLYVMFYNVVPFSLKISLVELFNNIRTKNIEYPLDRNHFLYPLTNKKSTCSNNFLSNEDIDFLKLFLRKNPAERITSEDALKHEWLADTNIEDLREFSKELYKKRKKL
Assay [8] concerns the target Calcium-dependent protein kinase 4 (Plasmodium falciparum (isolate 3D7)) (UniProt Q8IBS5). Nature of the assay: PfCDPK4 kinase inhibitors, biochemical, TCAMS library (AID 1159588; cut-off not given, nearly all actives have IC50 up to about 0.91 µM). The note with it: recombinant PfCDPK4, Kinase-Glo ATP depletion luminescence.

Sequence of Calcium-dependent protein kinase 1 (Plasmodium falciparum (isolate 3D7)) (P62344 whole entry, looked up): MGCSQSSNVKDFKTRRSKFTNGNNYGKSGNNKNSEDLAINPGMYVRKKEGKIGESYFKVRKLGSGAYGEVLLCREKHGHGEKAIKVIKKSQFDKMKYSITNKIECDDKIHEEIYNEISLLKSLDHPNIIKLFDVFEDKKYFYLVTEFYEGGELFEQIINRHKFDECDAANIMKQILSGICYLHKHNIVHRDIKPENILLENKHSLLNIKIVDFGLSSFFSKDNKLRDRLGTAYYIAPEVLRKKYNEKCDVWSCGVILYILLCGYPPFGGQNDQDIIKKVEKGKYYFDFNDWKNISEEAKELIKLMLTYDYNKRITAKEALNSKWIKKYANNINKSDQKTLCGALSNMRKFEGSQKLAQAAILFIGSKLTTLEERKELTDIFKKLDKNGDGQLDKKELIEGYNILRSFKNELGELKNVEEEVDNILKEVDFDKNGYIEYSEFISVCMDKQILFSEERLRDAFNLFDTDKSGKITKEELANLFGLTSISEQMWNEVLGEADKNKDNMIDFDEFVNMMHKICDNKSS
Sequence of Calcium-dependent protein kinase 4 (Plasmodium falciparum (isolate 3D7)) (Q8IBS5 whole entry, looked up): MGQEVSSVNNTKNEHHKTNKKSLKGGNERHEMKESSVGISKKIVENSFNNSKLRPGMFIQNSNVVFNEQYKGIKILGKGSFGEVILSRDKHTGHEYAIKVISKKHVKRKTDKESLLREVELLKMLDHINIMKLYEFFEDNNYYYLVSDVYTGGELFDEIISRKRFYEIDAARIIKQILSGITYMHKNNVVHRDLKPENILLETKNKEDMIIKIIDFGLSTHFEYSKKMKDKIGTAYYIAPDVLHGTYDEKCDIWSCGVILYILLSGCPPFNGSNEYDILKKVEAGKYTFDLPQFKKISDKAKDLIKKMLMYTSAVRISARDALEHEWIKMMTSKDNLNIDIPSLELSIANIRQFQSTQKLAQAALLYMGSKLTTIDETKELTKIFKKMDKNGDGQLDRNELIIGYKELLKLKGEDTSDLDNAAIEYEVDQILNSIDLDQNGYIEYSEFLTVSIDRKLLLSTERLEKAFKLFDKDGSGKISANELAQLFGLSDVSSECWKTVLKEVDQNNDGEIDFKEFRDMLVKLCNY
Sequence of L-lactate dehydrogenase (Plasmodium falciparum (isolate CDC / Honduras)) (Q27743 whole entry, looked up): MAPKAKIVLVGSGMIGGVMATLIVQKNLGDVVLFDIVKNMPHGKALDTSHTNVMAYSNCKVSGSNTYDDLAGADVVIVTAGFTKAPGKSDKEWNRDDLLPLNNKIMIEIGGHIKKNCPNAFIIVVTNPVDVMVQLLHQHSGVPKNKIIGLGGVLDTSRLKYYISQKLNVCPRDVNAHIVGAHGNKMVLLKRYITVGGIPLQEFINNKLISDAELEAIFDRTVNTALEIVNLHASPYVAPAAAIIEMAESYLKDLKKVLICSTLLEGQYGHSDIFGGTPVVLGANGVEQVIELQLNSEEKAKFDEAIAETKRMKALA

Turning to `COc1cc(F)c2nccc([C@@H](O)CN3CC[C@@H](NC(=O)OCc4ccccc4)[C@@H](F)C3)c2c1`, the growth inhibition in assay [1] was 100% (active); in assay [4], 99% (active). The inhibition (commonly the drop in the measured response relative to a control, in per cent) in assay [2] was 44%; in assay [3], 2%. The outcome in assay [5], in assay [6], in assay [7] and in assay [8] was inactive.

For `COCCNC(=O)c1ccc(OC2CCN(CC(C)=Cc3ccccc3)CC2)c(Cl)c1`, the results for the growth inhibition in assay [1] and in assay [4] were 95% (active) and 94% (active), respectively. The inhibition in assay [2] was 18%; in assay [3], 2%. In addition, the result in assay [5], in assay [6], in assay [7] and in assay [8] was inactive.

In the case of `COc1ccccc1C1CCN(C2CCC(NC(=O)/C=C/c3cccc(Cl)c3F)CC2)CC1` (centres undefined), the growth inhibition in assay [1] was 19%; in assay [4] it was 96% (active). Also, the inhibition in assay [2] was 50% (active); in assay [3] it was -4%. Further, the result in assay [5], in assay [6], in assay [7] and in assay [8] was inactive.

Take `CC(=O)Oc1cc(C)ccc1C1CCN(CCCCNC(=O)c2ccc(-c3ccc(C(F)(F)F)cc3)cc2)CC1`: the results for the growth inhibition in assay [1] and in assay [4] were 94% (active) and 100% (active), respectively. Moreover, the inhibition in assay [2] is 54% (active); in assay [3], -7%. The outcome in assay [5], in assay [6], in assay [7] and in assay [8] was inactive.

For the compound `Cc1ccc(CNC(=O)c2ccc(CN3CCCN(Cc4ccsc4)CC3)cc2)cc1`, the growth inhibition in assay [1] was -1%; in assay [4], 93% (active). Besides, the inhibition in assay [2] is 16%; in assay [3] it was 5%. The result in assay [5], in assay [6], in assay [7] and in assay [8] was inactive.

As to `CC(C)Cn1cc(C2CCN(CCN3CCC(CNC(=O)c4ccc(-c5ccc(C(F)(F)F)cc5)cc4)CC3)CC2)c2ccccc21`, the results for the growth inhibition in assay [1] and in assay [4] were 87% (active) and 101% (active), respectively. Also, the figures for the inhibition in assay [2] and in assay [3] were 100% (active) and 0%, respectively. The outcome in assay [5], in assay [6], in assay [7] and in assay [8] was inactive.

`CCCC1(NC[C@@H](O)[C@H](Cc2ccccc2)NC(=O)c2cc(NCC)cc(N3CCCCS3(=O)=O)c2)CCC1`: the growth inhibition in assay [1] was 86% (active); in assay [4], 100% (active). Moreover, the inhibition was -8% in assay [2] and -1% in assay [3]. In addition, the result in assay [5], in assay [6], in assay [7] and in assay [8] was inactive.

As to `Cc1ccc(S(=O)(=O)NC2CCN(CCNC(=O)Nc3cc(C)nc4ccccc34)C2)cc1` (centres undefined), the values for the growth inhibition in assay [1] and in assay [4] were 42% and 97% (active), respectively. The inhibition in assay [2] is -2%; in assay [3], -3%. In addition, the result in assay [5], in assay [6], in assay [7] and in assay [8] was inactive.

`COc1ccc(S(=O)(=O)NCC2CCCN(CCCCCNC(=O)/C=C/c3ccc(Cl)c(Cl)c3)C2)cc1` (centres undefined): the growth inhibition in assay [1] is 1%; in assay [4] it was 81% (active). Besides, the inhibition in assay [2] was 53% (active); in assay [3], 1%. Further, the outcome in assay [5], in assay [6], in assay [7] and in assay [8] was inactive.

For the compound `Cc1cccc2[nH]c(-c3ccc(-c4cccc(CN5CC(C)OC(C)C5)c4)s3)nc12` (centres undefined), the values for the growth inhibition in assay [1] and in assay [4] were 79% (active) and 98% (active), respectively. In addition, the inhibition in assay [2] is 6%; in assay [3], -5%. Further, the result in assay [5], in assay [6], in assay [7] and in assay [8] was inactive.

Turning to `CN1CCC(C(=O)Nc2ccc(-c3ccc(-c4nc5ccccc5[nH]4)s3)cc2)CC1`, the growth inhibition is 22% in assay [1] and 99% (active) in assay [4]. For the same compound, the values for the inhibition in assay [2] and in assay [3] were 30% and 3%, respectively. Further, the result in assay [5], in assay [6], in assay [7] and in assay [8] was inactive.

For the compound `COc1ccc(NC(=O)NC2CCN(CCCCCNC(=O)/C=C/c3ccc(Cl)c(Cl)c3)C2)c(OC)c1` (centres undefined), the growth inhibition is 9% in assay [1] and 96% (active) in assay [4]. The inhibition in assay [2] was 24%; in assay [3] it was -3%. The result in assay [5], in assay [6], in assay [7] and in assay [8] was inactive.

Regarding `Cc1c(-c2cccc(C(C)(C)NC3CCN(Cc4ccccc4)CC3)c2)cnc(N)c1C`, the growth inhibition was 39% in assay [1] and 100% (active) in assay [4]. The inhibition was 14% in assay [2] and -6% in assay [3]. For the same compound, the outcome in assay [5], in assay [6], in assay [7] and in assay [8] was inactive.

Regarding `CC=CC1CCNC(C(O)c2ccnc3ccc(OC)cc23)C1` (centres undefined), the growth inhibition in assay [1] was 1%; in assay [4], 91% (active). Moreover, the inhibition in assay [2] was -2%; in assay [3] it was 3%. Further, the result in assay [5], in assay [6], in assay [7] and in assay [8] was inactive.

In the case of `COc1ccc(OCC(O)CN(Cc2ccccc2OC)C(=O)Nc2ccc(Br)cc2)cc1` (centres undefined), the figures for the growth inhibition in assay [1] and in assay [4] were 2% and 97% (active), respectively. For the same compound, the inhibition was 8% in assay [2] and 0% in assay [3]. Moreover, the result in assay [5], in assay [6], in assay [7] and in assay [8] was inactive.

Take `Cc1cccc2[nH]c(-c3ccc(-c4ccc(NC(=O)C(C)CN(C)C)cc4)cc3)nc12` (centres undefined): the growth inhibition in assay [1] and in assay [4] was 99% (active) throughout. Further, the inhibition was 18% in assay [2] and -6% in assay [3]. Further, the outcome in assay [5], in assay [6], in assay [7] and in assay [8] was inactive.

Consider `COc1ccc(NC(=O)[C@H](Cc2ccccc2)Nc2nc(NCCN3CCCC3)ncc2C)cc1`, for which the growth inhibition was 9% in assay [1] and 89% (active) in assay [4]. The inhibition in assay [2] is 26%; in assay [3], 1%. For the same compound, the outcome in assay [5], in assay [6], in assay [7] and in assay [8] was inactive.

With `Oc1ccc(CCNCc2ccc(OCc3ccccc3)c(OCc3ccccc3)c2)cc1`, the values for the growth inhibition in assay [1] and in assay [4] were 9% and 88% (active), respectively. For the same compound, the inhibition was 31% in assay [2] and -3% in assay [3]. For the same compound, the result in assay [5], in assay [6], in assay [7] and in assay [8] was inactive.
